# Measurements: PubChem BioAssay AID2113 (National Center for Advancing Translational Sciences (NCATS), 2009)
# Records with an inconclusive call do not appear. A call without a number means that no potency is given here. Active and inactive are the calls of the source. The call rests on the fitted dose curve; in most records, active means well fitted curve in either direction with a large enough effect; inconclusive means small, poorly fitted or top-dose-only effect; inactive means no such curve, though single readings can be large or run the other way.
# Molecular target: Lysosomal alpha-glucosidase (Homo sapiens) (UniProt P10253)
# Experiment: Confirmation of Inhibitors and Activators of Human alpha-Glucosidase From Spleen Homogenate;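 on potency: fluorescence of 4-methylumbelliferone released from a fluorogenic glucopyranoside substrate at pH 5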
# Conditions: alpha-glucosidase enzyme activity; series mostly up to 60.5 µM
# How it was run: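 Compounds titrated against spleen-homogenate alpha-glucosidase, pH 5.0, 1 mM 4-MU-glucoside substrate, 37 C for 40 min. Fluorescence after pH 10 stop, normalised to no-enzyme and enzyme controls; Hill-equation AC50.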
# Potency means the concentration at half of the fitted maximal effect.
row,SMILES,Potency
1,Cc1sc(-c2cc3cc(Cl)ccc3oc2=O)nc1-c1ccccc1,inactive
2,CC1=C(C(=O)OC(C)C)C(c2cccc([N+](=O)[O-])c2)n2c(cc(=O)[nH]c2=S)N1 (stereo not given),inactive
3,COc1ccc(OC)c(/C=C/C(=O)N(C)CC(=O)Nc2ccc(C)cc2)c1,inactive
4,CCc1sc(-c2cc3ccc(O)cc3oc2=O)nc1-c1ccc(C)cc1,inactive
5,COC(=O)c1cccc(S(=O)(=O)N2CCOCC2)c1,inactive
6,CC1=CC(=C2C=CC(=O)C=C2)C=C(C)N1C,inactive
7,Cc1cccc(S(=O)(=O)c2c(N)n(-c3ccccc3)c3nc4ccccc4nc23)c1,inactive
8,OCC(CO)NC1C[C@](O)(CO)[C@@H](O)[C@H](O)[C@H]1O (stereo not given in full),inactive
9,COc1ccc(C#Cc2c[nH]c(=O)c3cncnc23)cc1OC,inactive
10,COc1ccc(CCc2c[nH]c(=O)c3cncnc23)cc1OC,inactive
11,O=c1oc2ccccc2cc1-c1nc2c(s1)CCc1ccccc1-2,inactive
12,Cc1nnc(SCC(=O)Nc2nsc(-c3ccc(C(C)(C)C)cc3)n2)s1,inactive
13,Cc1ccc(N2CCN(S(=O)(=O)c3ccc4c(c3)CC(=O)N4)CC2)cc1,inactive
14,Cc1c(C#N)c(N)nc2c3c(sc12)NC(=O)CC3c1ccc(Cl)cc1 (stereo not given),inactive
15,CCCCCCc1cc2cc(C(=O)NC)c(=N)oc2cc1O,inactive
16,O=C(c1cccc2ccccc12)N1CCN(S(=O)(=O)c2ccccc2)CC1,inactive
17,CC(C)Cn1c(SCC(=O)N2CCN(S(=O)(=O)c3ccccc3)CC2)nc2ccccc21,inactive
18,Cc1cnc(C(=O)Nc2cc(S(=O)(=O)N3CCOCC3)ccc2N2CCN(C)CC2)cn1,inactive

row,SMILES,Potency
1,Cc1ccc2c(=O)c3ccccc3n(CCCN)c2c1C,inactive
2,COc1ccc(CCn2cc(C#N)c(=O)[nH]c2=O)cc1OC,inactive
3,CCSc1nc(=S)n(CC)c(C)c1C(C)=O,inactive
4,O=c1oc2ccccc2cc1-c1csc(Cc2nc3c(s2)CCCC3)n1,inactive
5,O=C1Cc2cc(S(=O)(=O)N3CCN(c4cccc(C(F)(F)F)c4)CC3)ccc2N1,18.8 µM [inhibitor] (active)
6,NN=C1c2cc(S(=O)(=O)NCCO)ccc2-c2ccc(S(=O)(=O)NCCO)cc21,inactive
7,COc1ccc(-c2cc(=O)c(C(=O)c3ccc(C)cc3)n[nH]2)cc1,inactive
8,CCS(=O)(=O)N1Cc2ccccc2CC1C(=O)Nc1ccc(NC(C)=O)cc1 (stereo not given),inactive
9,COc1cccc(S(=O)(=O)N2CCOCC2)c1,inactive
10,COc1ccc(N2CCN(S(=O)(=O)c3ccc4c(c3)CC(=O)N4)CC2)cc1,18.8 µM [inhibitor] (active)
11,O=C(c1cc2c(ccc3ccccc32)oc1=O)N1CCN(CCO)CC1,inactive
12,CCc1sc(-c2cc3cc(Cl)ccc3oc2=O)nc1-c1ccccc1,inactive
13,N#Cc1c(-c2ccc(F)cc2)cc(-c2cccnc2)nc1N,inactive
14,O=Cc1ccc(N2CCN(S(=O)(=O)c3ccc4c(c3)CC(=O)N4)CC2)cc1,4.61 µM [inhibitor] (active)
15,Cc1ccc(CCNC(=O)CNC(=S)N(Cc2ccccc2)Cc2cccnc2)cc1,inactive
16,CN(C)N=C1c2cc(S(=O)(=O)N3CCOCC3)ccc2-c2ccc(S(=O)(=O)N3CCOCC3)cc21,inactive
17,CCOC(=O)C1CCCN(C(=O)CCC(=O)Nc2ccc3nc(N4CCOCC4)cc(C)c3c2)C1 (stereo not given),inactive
